Compound activity from PubChem BioAssay.
A selection: hits, their analogues and other compounds. The true share with any hit is near 2.9%.
D3 antag: qHTS of D3 Dopamine Receptor Antagonist: qHTS; D(3) dopamine receptor (Homo sapiens), P35462; D3R cells, DiscoveRx beta-arrestin luminescence, antagonist mode; active compounds read low; max response, negative = inhibition, %; hit rate 2.5% among 360,000; in the data active means max response below about -50%; inconclusive means no clear call, values can overlap the other calls
Target sequence (P35462 whole entry, looked up): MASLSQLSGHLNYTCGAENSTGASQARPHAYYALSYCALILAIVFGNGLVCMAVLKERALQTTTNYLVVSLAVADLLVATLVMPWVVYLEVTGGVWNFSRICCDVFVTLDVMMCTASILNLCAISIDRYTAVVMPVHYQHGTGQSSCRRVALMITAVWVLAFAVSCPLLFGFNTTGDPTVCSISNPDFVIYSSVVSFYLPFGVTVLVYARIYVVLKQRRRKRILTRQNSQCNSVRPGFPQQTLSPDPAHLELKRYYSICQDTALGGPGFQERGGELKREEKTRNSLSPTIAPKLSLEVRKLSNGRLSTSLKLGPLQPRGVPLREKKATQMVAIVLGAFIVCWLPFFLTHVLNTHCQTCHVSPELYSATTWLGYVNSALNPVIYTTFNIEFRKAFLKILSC
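Cells expressing the human receptor were seeded at 1500 cells/well, incubated overnight at 37 degrees C in 5% CO2, then exposed to library compounds with dopamine controls for 90 minutes at 37 degrees C before luminescent detection.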
a7 integrin act: qHTS for Activators of Integrin-Mediated Alleviation for Muscular Dystrophy | Potency, µM (titrated, usually from 38.3 µM), hits mostly activators | hit rate 0.064% among 350,000 | alpha7betagal myoblasts, beta-gal FDG fluorescence, 48 h; active means well fitted activation curve with a large enough effect; inconclusive means small, poorly fitted or top-dose-only effect; inactive means no such curve, though single readings can be large or run the other way; further: nearly all actives have a fitted effect of over 60% in size
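alpha7betagal+/- myoblasts (passage 13, 250/well) treated 48 h at 37C with compounds at 1:260 dilution of DMSO stock. Lysed, then beta-galactosidase activity read as FDG fluorescence (ex 480/em 540) after 30 min, with pre-read for autofluorescence.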
DRD3 agonist: qHTS of D3 Dopamine Receptor Agonist: qHTS; D(3) dopamine receptor (Homo sapiens), P35462; D3R DiscoveRx beta-arrestin cells, luminescence, 90 min; max activation, %; hit rate 0.58% among 410,000; in the data active means max activation above about 30%
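Agonist mode: compounds and dopamine controls were applied to plated cells for 90 min at 37 degrees C after an overnight attachment at 1500 cells/well. Luminescent read-out followed 30 - 60 minutes at room temperature with DiscoveRx detection reagent.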
Of the large screens only hits and unclear results are named; the others gave an inactive call.

CCOC(=O)c1sc(SCC(=O)Nc2ccc(N(C)C)cc2)nc1N	none
CCN1CCN(CCOc2cccc(Cl)c2Cl)CC1	D3 antag inconclusive, DRD3 agonist 67
Cc1sc(NC(=O)/C=C/c2ccco2)c(C(=O)OC(C)C)c1C	DRD3 agonist 32
Fc1ccc(N2CCN(Cc3cn[nH]c3-c3ccccc3)CC2)cc1	none
COc1ccccc1/C=C/C(=O)OC(C)CN1CCOCC1 (centres undefined)	D3 antag -82.7
CC1CCCCC1NC(=O)CN1C(=O)c2ccccc2S1(=O)=O (centres undefined)	none
CCOC(=O)c1ccc(NC(=O)Cn2c(=O)cc(C)c3c(C)nn(-c4ccc(CC)cc4)c32)cc1	none (no result: D3 antag, a7 integrin act)
O=C(CCCN1CCN(c2ccccc2)CC1)c1ccc(F)cc1	D3 antag -102
CCC(=O)N1CCc2cc(S(=O)(=O)NC(C(=O)NCc3ccc(F)cc3)C(C)C)ccc21 (centres undefined)	none
CCN(CC(=O)NCc1cccs1)C(=O)c1cc(S(=O)(=O)N2CCCCC2)ccc1Cl	a7 integrin act inconclusive
CC(=O)N(CCCN1CCOCC1)Cc1ccncc1	none
CCOC(=O)c1c(CN2CCCCC2)n(C)c2cc(Br)c(O)cc12	D3 antag -87
C(#Cc1ccccc1)CN1CCN(c2ccccn2)CC1	D3 antag inconclusive
Cn1c(=O)[nH]c(=O)c2c1[nH]c(=S)n2CCCc1ccccc1	D3 antag -53.7
COc1ccc2oc(C(=O)N(C)Cc3ccc(OC(F)F)cc3)c(C)c2c1	none
Cc1ccc(NC(=S)N/N=C/c2c(Cl)cccc2Cl)c(C)c1	D3 antag -60
COc1ccc(CC(=O)OCc2cc(=O)n3cc(Br)ccc3n2)cc1OC	none
CCOC(=O)N1CCC(NCCNC(=O)c2ccc(F)c(F)c2)CC1	D3 antag -99
Cc1ccc(S(=O)(=O)N(C)C)cc1NC(=O)COC(=O)c1ccc(Cl)cc1	none
O=C(NN1C(=O)c2ccccc2C1=O)c1ccncc1	a7 integrin act inconclusive
CCc1ccc(NC(=S)NC2CCN(Cc3ccccc3)CC2)cc1	none
Cc1cc(N2CCN(C)CC2)nc2ccc(NC(=O)c3ccc4c(c3)OCO4)cc12	D3 antag -75.7
COc1ccccc1-c1cc(C(F)(F)F)nc(S(=O)(=O)CCCC(=O)Nc2ccccc2F)n1	none (no result: D3 antag, a7 integrin act)
O=C(CCN1CCc2ccccc2C(c2ccccc2)C1)c1ccc2c(c1)OCCO2 (centres undefined)	D3 antag inconclusive
Cc1nn(CCC(=O)NCc2ccc(Cl)cc2)c(=O)c2nn(-c3ccccc3)c(C)c12	DRD3 agonist 57 (no result: D3 antag, a7 integrin act)
O=C1CCCN1c1ccc(S(=O)(=O)NCc2ccc(F)cc2)cc1	none
Cc1c([N+](=O)[O-])oc2c1C(=O)NCCC2	none
Cc1ccsc1C(=O)NNC(=O)c1ccc(NS(=O)(=O)c2cccs2)cc1	none
O=C(CCCN1CCN2CCCC2C1)c1ccc(F)cc1 (centres undefined)	none (no result: D3 antag, a7 integrin act)
COc1ccccc1/C=C/C(=O)OCC(=O)NC(=O)NC1CCCC1	none
CN(CC(=O)Nc1nc2ccc(F)cc2s1)S(=O)(=O)c1ccc(Cl)cc1	none
COc1ccc(-c2nnn(CC(=O)N3CCOCC3)n2)cc1	D3 antag -60
Cc1ccc(NS(=O)(=O)c2cc(C(=O)N(C)C)ccc2C)cc1C	none
O=C(CCCN1Cc2ccccc2C1)c1ccc(F)cc1	D3 antag -151
CC1Sc2ccc(C(=O)N(CCc3ccccc3)Cc3ccccc3)cc2NC1=O (centres undefined)	none
C1=C(c2ccccc2)CCN(c2nc3ccccc3n3cnnc23)C1	D3 antag -70
O=C(CNc1cccc(S(=O)(=O)N2CCCC2)c1)Nc1cccc(Br)c1	none
O=C(Nc1cccc(C(F)(F)F)c1)Nc1nnc(N2CCCCCC2)s1	none (no result: D3 antag, a7 integrin act)
O=C(CN1CCN(S(=O)(=O)c2ccc(Cl)cc2)CC1)Nc1ccc(F)cc1F	none
CCCC(=O)NCC(c1cccs1)S(=O)(=O)c1ccc(Cl)cc1 (centres undefined)	none
O=C(NCCO)/C(=C/c1ccco1)NC(=O)c1ccco1	none
Clc1ccccc1-c1ccc(CN2CCN(c3ccccc3)CC2)o1	D3 antag -67
CCc1ccc(N(C(=O)c2snc(C(N)=O)c2N)C(C(=O)NC2CCCC2)c2ccco2)cc1 (centres undefined)	a7 integrin act 2.5µM
COc1cc2cc(NC(C)=O)cc(NCc3ccccc3)c2cc1OC	D3 antag inconclusive
O=C1C=CC(=O)N1c1ccc2c(c1)Cc1cc(F)ccc1-2	none
CCCn1nc(NC(=O)CC)c2cc3cccc(C)c3nc21	none
Cc1cccc(C)c1Nc1nnc(SCc2nc3ccccc3c(=O)[nH]2)s1	none
O=C(NCC1CCN(Cc2cccc(Cl)c2)CC1)Nc1ccc(F)c(Cl)c1	none (no result: D3 antag, a7 integrin act)
Cc1ccc(C2=C(CC(=O)O)C(=O)CC2)cc1	a7 integrin act 4.5µM
CCOC(=O)C1(Cc2ccccc2C)CCCN(Cc2cc(OC)c(O)c(OC)c2)C1 (centres undefined)	none
Cc1csc(NC(=O)c2cccn2C)n1	none
N#CC(C#N)=C1C=CC=CN1/C(=C\c1ccco1)C(=O)c1ccccc1	D3 antag -106
CCCCCCCCN1C(=O)[C@H](CC(=O)NCc2cccc(C(F)(F)F)c2)C[C@@]2(C(=O)OCC)CCCC=C12	none (no result: a7 integrin act)
Cn1cc(CN2CCCC(C(=O)Nc3cccc(-c4cc5ccccc5[nH]4)c3)C2)cn1 (centres undefined)	D3 antag -68
O=c1cc(CN2CCN(Cc3ccc(F)cc3)C(CCO)C2)[nH]c2ccccc12 (centres undefined)	D3 antag -58.3
CC(=O)SCC(=O)N=c1sc2cc(F)ccc2n1C	DRD3 agonist 46
CC(C)C[C@H](NC(=O)c1nc[nH]c1C(=O)NCC(=O)OC(C)(C)C)C(=O)OC(C)(C)C	none
CCCOc1ccc(-c2cccc(NS(=O)(=O)c3cccs3)c2)nn1	none (no result: D3 antag, a7 integrin act)
CC1=CC(=O)C=C(C)C1=NOS(=O)(=O)c1ccccc1	D3 antag -56
COc1cccc(-c2csc(N3CCN(C(=O)Nc4ccc(Cl)cc4)CC3)n2)c1	none
CCC(C)NC(=O)C1CCN(CCCc2ccccc2)CC1 (centres undefined)	none
CCCCNCCOCCOc1ccc(F)cc1	D3 antag -54
CSc1nc(C)c(CCO)c(=O)[nH]1	a7 integrin act inconclusive
Cc1ccc(C(CNC(=O)C(=O)Nc2ccc3c(c2)OCCO3)N2CCN(C)CC2)cc1 (centres undefined)	none
COc1cc(NC(=O)Cn2c(=O)n(Cc3ccco3)c(=O)c3sc4ccccc4c32)cc(OC)c1	none (no result: D3 antag, a7 integrin act)
COc1cc(Br)c(C(C)NC(=O)c2ccccc2)cc1OC (centres undefined)	DRD3 agonist 40.1
COc1ccc(S(=O)(=O)NC2CCCCC2)cc1C(=O)N1CCCCC1	D3 antag -65.9
COc1ccccc1NC(=O)c1c(N=Cc2c(O)ccc3ccccc23)cnn1C	D3 antag inconclusive
